Results as given in PubChem BioAssay AID540356 (Broad Institute, 2011).
Hit rate of the full screen: of about 2,500 compounds, about 360 (14%) were called active.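 The calls were made as follows: active = signal-lowering compounds whose fitted half-maximal concentration AC50 is no higher than ten times their top tested concentration; inconclusive = flat curve with 30 to 70% inhibition, or poor fit; inactive = flat within 30%, signal increase, or AC50 above limit.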 A selection follows.

Assay: HRP/luminol detection interference without ALR, dose response, artefact control for ALR inhibitor project, biochemical, luminescence, no ALR or DTT, cherry-pick (AID 540356)
Details: HRP/H2O2 luminol luminescence counterscreen; series mostly up to 10 µM
With `Cc1nc(C)c(/C(O)=C\c2nc3ccc([N+](=O)[O-])cc3oc2=O)o1` the AC50 was “inactive”.
With `COc1ccc(-c2n[nH]c(C)c2-c2ccccc2OC)c(O)c1` the AC50 was “inactive”.
In the case of `Cc1ccc2nc(-c3cccc(N)c3)[nH]c2c1`, the AC50 is reported as “inactive”.
In the case of `Cc1cccc(N/N=C/c2ccncc2)c1`, the AC50 is reported as 2610 nM (active).
In the case of `Cc1ccc(NNC(=O)c2ccno2)cc1C`, the AC50 is reported as 635 nM (active).
With `CC(C)c1ccc(NC2CCCN(C(=O)c3cc(C(C)C)nc(N)n3)C2)cc1` (configuration not stated) the AC50 was “inactive”.
With `S=c1[nH]nc(-c2ccc(Cl)cc2)n1-c1ccc(Cl)cc1` the AC50 was “inactive”.
In the case of `COc1ccc(N2CCN(CC(=O)Nc3ccc(C)c(C)c3)CC2)cc1`, the AC50 is reported as “inactive”.
In the case of `Cc1ccc(NNC(=O)c2ccno2)cc1Cl`, the AC50 is reported as 327 nM (active).
With `CN1CC(=O)N(CC(=O)Nc2ccc(SC(F)F)cc2)C1=O` the AC50 was “inactive”.
With `Cc1ccc(S(=O)(=O)NN2C(=O)/C(=C/c3cccnc3)SC2=S)cc1` the AC50 was “inactive”.
In the case of `COc1cccc(/C=N/NC(=O)CNC(=O)c2ccncc2)c1O`, the AC50 is reported as “inactive”.
For `NNc1nc2ccc(F)cc2s1`, the AC50 was “inactive”.
For `CC(=NC1CCCC1)c1c(C)[nH]n(-c2nc3ccccc3s2)c1=O`, the AC50 was “inactive”.
With `COc1ccc(C2=CSC3=NNC4(CCCCC4)NN23)cc1` the AC50 was “inactive”.
In the case of `CC(C(=O)NC1C=CS(=O)(=O)C1)N1C(=O)/C(=C\c2ccccc2)SC1=S` (configuration not stated), the AC50 is reported as “inactive”.
For `Nc1ncc(-c2ccccc2)c(-c2ccc(O)cc2O)n1`, the AC50 was “inactive”.
In the case of `O=C1CSC(=S)N1c1ccc(O)cc1`, the AC50 is reported as “inactive”.
In the case of `COc1cc(/C=N/NC(=O)c2nc3ccccn3c2C)cc(OC)c1O`, the AC50 is reported as “inactive”.
In the case of `C/C(Cl)=C\Cn1c(Nc2ccccc2)nc2c1c(=O)n(C)c(=O)n2C`, the AC50 is reported as “inactive”.
With `CC(C)(C)c1cc(-c2n[nH]c(=S)n2-c2ccccc2F)n[nH]1` the AC50 was “inactive”.
With `Cc1cccc(/C=N/n2c(-c3ccccc3)n[nH]c2=S)c1O` the AC50 was “inactive”.
For `CC(=O)N1CCN(c2ccc(NCc3ccccc3)cc2)CC1`, the AC50 was 8410 nM (active).
For `O=C(NCc1ccccn1)c1ccc2c(c1)N(Cc1ccccc1)CCS2`, the AC50 was “inactive”.
In the case of `Oc1ccc(/C=N/n2c(COc3ccccc3)n[nH]c2=S)cc1O`, the AC50 is reported as “inactive”.
With `CCN(CC)c1ccc(C2CC(=O)Nc3cc(OC)c(OC)cc32)cc1` (configuration not stated) the AC50 was “inactive”.
With `COc1ccccc1C(=O)NCCN1CCN(c2ccccc2)CC1` the AC50 was “inactive”.
In the case of `Nc1nc(-c2ccc3ccccc3c2)cs1`, the AC50 is reported as “inactive”.
For `CCCc1ccc(-c2cc(N)n[nH]2)cc1`, the AC50 was “inactive”.
With `COc1cc(/C=N/NC(=O)c2ccc(CSc3nncn3C)cc2)cc(OC)c1O` the AC50 was “inactive”.
For `O=C(NCC(c1ccco1)N1CCc2ccccc21)c1ccccc1F` (configuration not stated), the AC50 was “inactive”.
With `O=C(CCN1CCN(C(c2ccccc2)c2ccccc2)CC1)N/N=C/c1ccc(O)cc1` the AC50 was “inactive”.
